{"source": "ChEMBL document CHEMBL1157539", "about": "“Thousands of chemical starting points for antimalarial lead identification” (Nature, 2010)", "assay_type_in_all_cases": "functional", "key": {"Plasmodium falciparum [1]": {"tested_on": "Plasmodium falciparum", "experiment": "GSK_TCMDC: Inhibition of Plasmodium falciparum 3D7 in whole red blood cells, using parasite LDH activity as an index of growth. Test compounds present at 2uM"}, "Plasmodium falciparum [2]": {"tested_on": "Plasmodium falciparum", "experiment": "GSK_TCMDC: Inhibition of Plasmodium falciparum Dd2 in whole red blood cells, using parasite LDH activity as an index of growth. Test compounds present at 2uM"}, "HepG2": {"tested_on": "HepG2", "experiment": "GSK_TCMDC: Percent inhibition of human HepG2 cell line. Test compounds present at 10uM."}}}
{"smiles": "O=[N+]([O-])c1ccc(Nc2nc(N/N=C/c3cccc(O)c3)nc(N3CCCC3)n2)cc1", "values": [{"measurement": "Inhibition", "setting": "Plasmodium falciparum [1]", "result": 88, "unit": "%"}, {"measurement": "Inhibition", "setting": "Plasmodium falciparum [2]", "result": 9, "unit": "%"}, {"measurement": "Inhibition", "setting": "HepG2", "result": 0, "unit": "%"}]}
{"smiles": "CN1CCCN(Cc2ccc(-c3cccc(NC(=O)c4ccc(C#N)cc4)c3)cc2)CC1.O=C(O)C(F)(F)F", "values": [{"measurement": "Inhibition", "setting": "Plasmodium falciparum [1]", "result": 100, "unit": "%"}, {"measurement": "Inhibition", "setting": "Plasmodium falciparum [2]", "result": 26, "unit": "%"}, {"measurement": "Inhibition", "setting": "HepG2", "result": 29, "unit": "%"}]}
{"smiles": "O=C(CCc1ccccc1)NC(c1ccc(Cl)cc1)c1ccc2cccnc2c1O", "note": "(stereo not given)", "values": [{"measurement": "Inhibition", "setting": "Plasmodium falciparum [1]", "result": 95, "unit": "%"}, {"measurement": "Inhibition", "setting": "Plasmodium falciparum [2]", "result": 49, "unit": "%"}, {"measurement": "Inhibition", "setting": "HepG2", "result": 59, "unit": "%"}]}
{"smiles": "O=C(Cn1c(CCc2cccc(F)c2F)nc(=O)c2cccnc21)N(Cc1ccc(-c2ccc(C(F)(F)F)cc2)cc1)C1CCN(C2CCSCC2)CC1.O=C(O)C(O)C(O)C(=O)O", "values": [{"measurement": "Inhibition", "setting": "Plasmodium falciparum [1]", "result": 100, "unit": "%"}, {"measurement": "Inhibition", "setting": "Plasmodium falciparum [2]", "result": 63, "unit": "%"}, {"measurement": "Inhibition", "setting": "HepG2", "result": 49, "unit": "%"}]}
{"smiles": "Fc1ccc(-c2cc(NCCCn3ccnc3)nc(-c3cccnc3)n2)cc1", "values": [{"measurement": "Inhibition", "setting": "Plasmodium falciparum [1]", "result": 99, "unit": "%"}, {"measurement": "Inhibition", "setting": "Plasmodium falciparum [2]", "result": 70, "unit": "%"}, {"measurement": "Inhibition", "setting": "HepG2", "result": 11, "unit": "%"}]}
{"smiles": "CN(Cc1ccc(C#N)cc1)C1CCN(c2cc(NC(=O)c3cccc(F)c3)ccn2)CC1.O=C(O)C(F)(F)F", "values": [{"measurement": "Inhibition", "setting": "Plasmodium falciparum [1]", "result": 83, "unit": "%"}, {"measurement": "Inhibition", "setting": "Plasmodium falciparum [2]", "result": 0, "unit": "%"}, {"measurement": "Inhibition", "setting": "HepG2", "result": 9, "unit": "%"}]}
{"smiles": "CCN(CC)S(=O)(=O)c1ccc(Cl)c(C(=O)Nc2ccc3nc(C)sc3c2)c1", "values": [{"measurement": "Inhibition", "setting": "Plasmodium falciparum [1]", "result": 96, "unit": "%"}, {"measurement": "Inhibition", "setting": "Plasmodium falciparum [2]", "result": 94, "unit": "%"}, {"measurement": "Inhibition", "setting": "HepG2", "result": 9, "unit": "%"}]}
{"smiles": "Cc1nc(N)nc(N)c1Oc1cccc(Cl)c1.O=S(=O)(O)O", "values": [{"measurement": "Inhibition", "setting": "Plasmodium falciparum [1]", "result": 94, "unit": "%"}, {"measurement": "Inhibition", "setting": "Plasmodium falciparum [2]", "result": 0, "unit": "%"}, {"measurement": "Inhibition", "setting": "HepG2", "result": 49, "unit": "%"}]}
{"smiles": "O=C(Nc1cccc(-c2ccc(-c3nc4cc(C(F)(F)F)ccc4[nH]3)cc2)c1)c1ccncc1", "values": [{"measurement": "Inhibition", "setting": "Plasmodium falciparum [1]", "result": 100, "unit": "%"}, {"measurement": "Inhibition", "setting": "Plasmodium falciparum [2]", "result": 90, "unit": "%"}, {"measurement": "Inhibition", "setting": "HepG2", "result": 79, "unit": "%"}]}
{"smiles": "C[C@@H](Nc1nc(NCc2ccccc2)c2sccc2n1)c1ccccc1", "values": [{"measurement": "Inhibition", "setting": "Plasmodium falciparum [1]", "result": 91, "unit": "%"}, {"measurement": "Inhibition", "setting": "Plasmodium falciparum [2]", "result": 75, "unit": "%"}, {"measurement": "Inhibition", "setting": "HepG2", "result": 31, "unit": "%"}]}
{"smiles": "Clc1ccc2c(NCCc3ccccn3)ccnc2c1", "values": [{"measurement": "Inhibition", "setting": "Plasmodium falciparum [1]", "result": 92, "unit": "%"}, {"measurement": "Inhibition", "setting": "Plasmodium falciparum [2]", "result": 72, "unit": "%"}, {"measurement": "Inhibition", "setting": "HepG2", "result": 13, "unit": "%"}]}
{"smiles": "CN(C)CCC1CCN(CCS(=O)(=O)c2cccc(Nc3ncc(-c4cccc(F)c4)cn3)c2)CC1", "values": [{"measurement": "Inhibition", "setting": "Plasmodium falciparum [1]", "result": 96, "unit": "%"}, {"measurement": "Inhibition", "setting": "Plasmodium falciparum [2]", "result": 12, "unit": "%"}, {"measurement": "Inhibition", "setting": "HepG2", "result": 59, "unit": "%"}]}
{"smiles": "CCOC(=O)c1ccc(NC(=O)Nc2ccc(-c3cccc(-c4nc5cccc(C)c5[nH]4)c3)cc2)cc1", "values": [{"measurement": "Inhibition", "setting": "Plasmodium falciparum [1]", "result": 100, "unit": "%"}, {"measurement": "Inhibition", "setting": "Plasmodium falciparum [2]", "result": 100, "unit": "%"}, {"measurement": "Inhibition", "setting": "HepG2", "result": 91, "unit": "%"}]}
{"smiles": "N#Cc1ccc(-c2ccc(C(=O)NC3CCN(CCN4CCc5c(cccc5C(F)(F)F)C4)CC3)cc2)cc1", "values": [{"measurement": "Inhibition", "setting": "Plasmodium falciparum [1]", "result": 98, "unit": "%"}, {"measurement": "Inhibition", "setting": "Plasmodium falciparum [2]", "result": 51, "unit": "%"}, {"measurement": "Inhibition", "setting": "HepG2", "result": 40, "unit": "%"}]}
{"smiles": "CCCCCCCCc1c(C)[nH]c(C)c(Cl)c1=O", "values": [{"measurement": "Inhibition", "setting": "Plasmodium falciparum [1]", "result": 96, "unit": "%"}, {"measurement": "Inhibition", "setting": "Plasmodium falciparum [2]", "result": 95, "unit": "%"}, {"measurement": "Inhibition", "setting": "HepG2", "result": 0, "unit": "%"}]}
{"smiles": "CCn1ccc2c(N3CCCS3(=O)=O)cc(C(=O)N[C@@H](Cc3ccccc3)[C@H](O)CNC3CCCCC3)cc21", "values": [{"measurement": "Inhibition", "setting": "Plasmodium falciparum [1]", "result": 97, "unit": "%"}, {"measurement": "Inhibition", "setting": "Plasmodium falciparum [2]", "result": 98, "unit": "%"}, {"measurement": "Inhibition", "setting": "HepG2", "result": 0, "unit": "%"}]}
{"smiles": "CCC[C@@H]([C@@H](CC1CCCCC1)C(=O)N[C@@H](CCOC(=O)NCC)C(=O)Nc1nccs1)N(O)C=O", "values": [{"measurement": "Inhibition", "setting": "Plasmodium falciparum [1]", "result": 100, "unit": "%"}, {"measurement": "Inhibition", "setting": "Plasmodium falciparum [2]", "result": 79, "unit": "%"}, {"measurement": "Inhibition", "setting": "HepG2", "result": 0, "unit": "%"}]}
{"smiles": "c1ccc(C2=NN=C(c3ccccn3)C3C4CC(C23)C2C3CC(c5ccccc53)C42)nc1", "note": "(stereo not given)", "values": [{"measurement": "Inhibition", "setting": "Plasmodium falciparum [1]", "result": 98, "unit": "%"}, {"measurement": "Inhibition", "setting": "Plasmodium falciparum [2]", "result": 77, "unit": "%"}, {"measurement": "Inhibition", "setting": "HepG2", "result": 39, "unit": "%"}]}
{"smiles": "O=C(c1ccc2ccccc2n1)N1CCCc2cc(Br)ccc21", "values": [{"measurement": "Inhibition", "setting": "Plasmodium falciparum [1]", "result": 97, "unit": "%"}, {"measurement": "Inhibition", "setting": "Plasmodium falciparum [2]", "result": 74, "unit": "%"}, {"measurement": "Inhibition", "setting": "HepG2", "result": 19, "unit": "%"}]}
{"smiles": "CCN1CCC(N(Cc2ccc(-c3ccc(C(F)(F)F)cc3)cc2)C(=O)Cn2c(CCc3cccc(F)c3F)cc(=O)c3cn(C)nc32)CC1.O=C(O)C(O)C(O)C(=O)O", "values": [{"measurement": "Inhibition", "setting": "Plasmodium falciparum [1]", "result": 95, "unit": "%"}, {"measurement": "Inhibition", "setting": "Plasmodium falciparum [2]", "result": 87, "unit": "%"}, {"measurement": "Inhibition", "setting": "HepG2", "result": 27, "unit": "%"}]}
{"smiles": "Cc1cc(O)c(CNC2CCCCC2)cc1C.Cl", "values": [{"measurement": "Inhibition", "setting": "Plasmodium falciparum [1]", "result": 95, "unit": "%"}, {"measurement": "Inhibition", "setting": "Plasmodium falciparum [2]", "result": 95, "unit": "%"}, {"measurement": "Inhibition", "setting": "HepG2", "result": 6, "unit": "%"}]}
{"smiles": "O=c1ccc(CNc2nc(NCCc3ccccc3)nc3ccc(Cl)cc23)c[nH]1", "values": [{"measurement": "Inhibition", "setting": "Plasmodium falciparum [1]", "result": 99, "unit": "%"}, {"measurement": "Inhibition", "setting": "Plasmodium falciparum [2]", "result": 16, "unit": "%"}, {"measurement": "Inhibition", "setting": "HepG2", "result": 9, "unit": "%"}]}
{"smiles": "COc1ccc(N2CCN(CCCCNC(=O)c3ccc(NC(=O)c4cc(Cl)cc(Cl)c4)cc3)CC2)c(OC)c1.Cl", "values": [{"measurement": "Inhibition", "setting": "Plasmodium falciparum [1]", "result": 100, "unit": "%"}, {"measurement": "Inhibition", "setting": "Plasmodium falciparum [2]", "result": 84, "unit": "%"}, {"measurement": "Inhibition", "setting": "HepG2", "result": 21, "unit": "%"}]}
{"smiles": "O=C(O)C(F)(F)F.c1cc(CN2CCC(CCN3CCCCC3)CC2)cc(-c2cccc(-c3nc4ccccc4[nH]3)c2)c1", "values": [{"measurement": "Inhibition", "setting": "Plasmodium falciparum [1]", "result": 100, "unit": "%"}, {"measurement": "Inhibition", "setting": "Plasmodium falciparum [2]", "result": 100, "unit": "%"}, {"measurement": "Inhibition", "setting": "HepG2", "result": 95, "unit": "%"}]}
{"smiles": "Cc1cccn2c(=O)c3cc(C(=O)NCCc4ccccc4)c(=N)n(CCCOC(C)C)c3nc12", "values": [{"measurement": "Inhibition", "setting": "Plasmodium falciparum [1]", "result": 100, "unit": "%"}, {"measurement": "Inhibition", "setting": "Plasmodium falciparum [2]", "result": 40, "unit": "%"}, {"measurement": "Inhibition", "setting": "HepG2", "result": 19, "unit": "%"}]}
{"smiles": "CCNc1cc(C(=O)N[C@@H](Cc2ccccc2)[C@H](O)CNCCCc2ccc(OC)cc2)cc(N2CCCC2=O)c1.O=C(O)C(F)(F)F", "values": [{"measurement": "Inhibition", "setting": "Plasmodium falciparum [1]", "result": 99, "unit": "%"}, {"measurement": "Inhibition", "setting": "Plasmodium falciparum [2]", "result": 96, "unit": "%"}, {"measurement": "Inhibition", "setting": "HepG2", "result": 4, "unit": "%"}]}
{"smiles": "CCc1nc(N)nc(N)c1CCCOc1ccccc1Cl.Cl", "values": [{"measurement": "Inhibition", "setting": "Plasmodium falciparum [1]", "result": 92, "unit": "%"}, {"measurement": "Inhibition", "setting": "Plasmodium falciparum [2]", "result": 13, "unit": "%"}, {"measurement": "Inhibition", "setting": "HepG2", "result": 61, "unit": "%"}]}
{"smiles": "Cc1[nH]c(C)c(-c2ccc(-c3ccc(C(F)(F)F)cc3C(F)(F)F)nc2)c(=O)c1Br", "values": [{"measurement": "Inhibition", "setting": "Plasmodium falciparum [1]", "result": 97, "unit": "%"}, {"measurement": "Inhibition", "setting": "Plasmodium falciparum [2]", "result": 97, "unit": "%"}, {"measurement": "Inhibition", "setting": "HepG2", "result": 30, "unit": "%"}]}
{"smiles": "CCNc1cc(C(=O)N[C@@H](Cc2ccccc2)[C@H](O)CNCc2ccc3c(c2)OCCO3)cc(N2CCCCS2(=O)=O)c1.O=CO", "values": [{"measurement": "Inhibition", "setting": "Plasmodium falciparum [1]", "result": 95, "unit": "%"}, {"measurement": "Inhibition", "setting": "Plasmodium falciparum [2]", "result": 45, "unit": "%"}, {"measurement": "Inhibition", "setting": "HepG2", "result": 0, "unit": "%"}]}
{"smiles": "COc1ccc(O)cc1/C=N/Nc1ccnc2cc(Cl)ccc12", "values": [{"measurement": "Inhibition", "setting": "Plasmodium falciparum [1]", "result": 100, "unit": "%"}, {"measurement": "Inhibition", "setting": "Plasmodium falciparum [2]", "result": 92, "unit": "%"}, {"measurement": "Inhibition", "setting": "HepG2", "result": 0, "unit": "%"}]}
